Counter-ions that a name gives are not always drawn.
Experiments:
Conditions in all cases: treatment time: 24 h
[1] = tested on: A549-CANX-COX4; experiment: phenotypically active (imaging signature differs from DMSO and reproducible) at any of 0.3-9 uM (binary (1 = active, 0 = inactive)); higher = active
Outline: (§1)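 Cells from fifteen gene-edited reporter lines (A549, HepG2 and WPMY1) were treated for 24 h at 0.3, 1, 3 or 9 µM and imaged live, four wells per condition. Features were normalised per well to solvent control wells. A condition deviated if ≥3 of 4 wells passed the 95th percentile of control Euclidean distances and was reproducible if its median replicate Pearson correlation beat the 95th percentile of non-replicates; phenotypic activity needed both.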

[2] = tested on: A549-TP53BP1-CLTA; experiment: as above
Outline: as §1

[3] = tested on: HepG2-ACTB-RAB5A; experiment: as above
Outline: as §1

[4] = tested on: HepG2-CANX-COX4; experiment: as above
Outline: as §1

[5] = tested on: HepG2-GM130-SQSTM1; experiment: as above
Outline: as §1

[6] = tested on: HepG2-TP53BP1-CLTA; experiment: as above
Outline: as §1

[7] = tested on: HepG2-TUBA1B-RELA; experiment: as above
Outline: as §1

[8] = tested on: WPMY1-ACTB-RAB5A; experiment: as above
Outline: as §1

[9] = tested on: WPMY1-CANX-COX4; experiment: as above
Outline: as §1

[10] = tested on: WPMY1-GM130-SQSTM1; experiment: as above
Outline: as §1

[11] = tested on: WPMY1-TP53BP1-CLTA; experiment: as above
Outline: as §1

[12] = tested on: WPMY1-TUBA1B-RELA; experiment: as above
Outline: as §1

[13] = tested on: WPMY1-GM130-SQSTM1; experiment: lowest phenotypically active concentration; higher = less potent
Outline: as §1

[14] = tested on: A549-ACTB-RAB5A; experiment: phenotypically active (imaging signature differs from DMSO and reproducible) at any of 0.3-9 uM (binary (1 = active, 0 = inactive)); higher = active
Outline: as §1

[15] = tested on: A549-GM130-SQSTM1; experiment: as above
Outline: as §1

[16] = tested on: A549-TUBA1B-RELA; experiment: as above
Outline: as §1

[17] = tested on: HepG2-CANX-COX4; experiment: lowest phenotypically active concentration; higher = less potent
Outline: as §1

[18] = tested on: HepG2-TUBA1B-RELA; experiment: as above
Outline: as §1

SMILES | phenotypically active [1] | phenotypically active [2] | phenotypically active [3] | phenotypically active [4] | phenotypically active [5] | phenotypically active [6] | phenotypically active [7] | phenotypically active [8] | phenotypically active [9] | phenotypically active [10] | phenotypically active [11] | phenotypically active [12] | lowest phenotypically active concentration [13] [µM] | phenotypically active [14] | phenotypically active [15] | phenotypically active [16] | lowest phenotypically active concentration [17] [µM] | lowest phenotypically active concentration [18] [µM]
CCCCCCCCCCCCc1ccc(S(=O)(=O)Nc2nncs2)cc1 | 0 (inactive) | 0 (inactive) | 0 (inactive) | 0 (inactive) | 0 (inactive) | 0 (inactive) | 0 (inactive) | 0 (inactive) | 0 (inactive) | 0 (inactive) | 0 (inactive) | 0 (inactive) | – | – | – | – | – | –
COc1ccc(-c2ccc3cc(C(=O)O)ccc3c2)cc1C12CC3CC(CC(C3)C1)C2 [Adapalene] | 0 (inactive) | 0 (inactive) | 0 (inactive) | 0 (inactive) | 0 (inactive) | 0 (inactive) | 0 (inactive) | 0 (inactive) | 0 (inactive) | 1 (active) | 0 (inactive) | 0 (inactive) | 1 | 0 (inactive) | 0 (inactive) | 0 (inactive) | – | –
O=c1cc(-c2ccc(O)cc2)oc2c(C3O[C@H](CO)[C@@H](O)[C@H](O)[C@H]3O)c(O)cc(O)c12 (stereo not given in full) [Vitexin] | 0 (inactive) | 0 (inactive) | 0 (inactive) | 0 (inactive) | 0 (inactive) | 0 (inactive) | 0 (inactive) | 0 (inactive) | 0 (inactive) | 0 (inactive) | 0 (inactive) | 0 (inactive) | – | – | – | – | – | –
Cc1ccccc1N1C(=O)c2cc(S(N)(=O)=O)c(Cl)cc2NC1C (stereo not given) [metolazone] | 0 (inactive) | 0 (inactive) | 0 (inactive) | 0 (inactive) | 0 (inactive) | 0 (inactive) | 0 (inactive) | 0 (inactive) | 0 (inactive) | 0 (inactive) | 0 (inactive) | 0 (inactive) | – | – | – | – | – | –
COc1ccc2c3c(c(=O)n(C)c2c1OC)C=CC(C)(C)O3 [Veprisine] | 0 (inactive) | 0 (inactive) | 0 (inactive) | 0 (inactive) | 0 (inactive) | 0 (inactive) | 0 (inactive) | 0 (inactive) | 0 (inactive) | 1 (active) | 1 (active) | 0 (inactive) | 9 | 0 (inactive) | 0 (inactive) | 0 (inactive) | – | –
COc1ccc(CCN(C)CCCC(C#N)(c2ccc(OC)c(OC)c2)C(C)C)cc1OC (stereo not given) [verapamil] | 0 (inactive) | – | 0 (inactive) | 0 (inactive) | 0 (inactive) | – | 0 (inactive) | 0 (inactive) | 0 (inactive) | 0 (inactive) | – | 0 (inactive) | – | 1 (active) | 1 (active) | 1 (active) | – | –
COC(=O)[C@@H]1[C@H]2C[C@H]3c4[nH]c5ccccc5c4CCN3C[C@@H]2CC[C@@H]1O [Yohimbine hydrochloride] | 0 (inactive) | 0 (inactive) | 0 (inactive) | 0 (inactive) | 0 (inactive) | 0 (inactive) | 0 (inactive) | 0 (inactive) | 0 (inactive) | 1 (active) | 0 (inactive) | 0 (inactive) | 9 | 0 (inactive) | 0 (inactive) | 0 (inactive) | – | –
CC(C)[C@H](N)C(=O)OCC(CO)OCn1cnc2c(=O)[nH]c(N)nc21 (stereo not given in full) [valganciclovir] | 0 (inactive) | 0 (inactive) | 0 (inactive) | 0 (inactive) | 0 (inactive) | 0 (inactive) | 0 (inactive) | 0 (inactive) | 0 (inactive) | 1 (active) | 0 (inactive) | 0 (inactive) | 1 | 0 (inactive) | 0 (inactive) | 0 (inactive) | – | –
NCCC(O)(P(=O)(O)O)P(=O)(O)O [pamidronate] | 0 (inactive) | 0 (inactive) | 0 (inactive) | 0 (inactive) | 0 (inactive) | 0 (inactive) | 0 (inactive) | 0 (inactive) | 0 (inactive) | 0 (inactive) | 0 (inactive) | 0 (inactive) | – | – | – | – | – | –
Cc1ccc(NC(=O)c2ccc(CN3CCN(C)CC3)cc2)cc1Nc1nccc(-c2cccnc2)n1 [Imatinib mesylate] | 1 (active) | – | 1 (active) | 1 (active) | – | – | 1 (active) | 1 (active) | 1 (active) | 1 (active) | – | 1 (active) | – | – | 1 (active) | – | – | –
CCCCCCCN(CC)CCCC(O)c1ccc(NS(C)(=O)=O)cc1 (stereo not given) [ibutilide] | 0 (inactive) | 0 (inactive) | 0 (inactive) | 0 (inactive) | 0 (inactive) | 0 (inactive) | 0 (inactive) | 0 (inactive) | 0 (inactive) | 1 (active) | 0 (inactive) | 0 (inactive) | 3 | 0 (inactive) | 0 (inactive) | 0 (inactive) | – | –
COc1cc2nc(N3CCN(C(=O)c4ccco4)CC3)nc(N)c2cc1OC [prazosin] | 0 (inactive) | – | 0 (inactive) | 1 (active) | 0 (inactive) | – | 1 (active) | 0 (inactive) | 0 (inactive) | 0 (inactive) | – | 0 (inactive) | – | 0 (inactive) | 0 (inactive) | 0 (inactive) | 9 | 9
C/C(=C/C(=O)Nc1ccccc1C(=O)O)c1ccc2ccccc2c1 | 0 (inactive) | 0 (inactive) | 0 (inactive) | 0 (inactive) | 0 (inactive) | 0 (inactive) | 0 (inactive) | 0 (inactive) | 0 (inactive) | 0 (inactive) | 0 (inactive) | 0 (inactive) | – | – | – | – | – | –

— the supplement of paper PMC7411054
